# Source: PubChem (National Center for Advancing Translational Sciences (NCATS))
# Sm TGR inh: blocks Schistosoma mansoni thioredoxin glutathione reductase; Q962Y6; purified TGR, DTNB reduction, TNB absorbance 405 nm; Potency, µM (highest dose often 114 µM), without a hit: top-dose activity change, negative = inhibition, actives largely listed as inhibitors; hit rate 3% among 360,000; AID 485364; note: potency is the fitted concentration of half-maximal effect; % is set by controls: 0 for no effect and ±100 for the full control effect; nearly all actives have a fitted effect of over 60% in size
#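 First, TGR (20 nM dispensed) and NADPH were mixed with compound. Second, a 15 min room-temperature incubation followed. Third, further NADPH and then DTNB were added to start the reaction. Finally, TNB absorbance was monitored kinetically.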
# Cycloheximide cs: affects cycloheximide protein synthesis inhibition readout, counter-screen; cell reporter, cycloheximide protein synthesis inhibition counterscreen; max response, %; hit rate 12% among 300,000; in the data active = max response mostly above about 13%, no sharp cut-off; inactive = mostly below about 14%; note: read at 38.3 µM for the half of the compounds with a filed dose; 0% is about no effect
# NS1 inh: influenza NS1 inhibition; Potency, µM (doses to about 46.1 µM), without a hit: at the top dose activity, positive = more growth; hit rate 0.4% among 270,000; calls by dose curve; note: potency is the fitted concentration of half-maximal effect; actives are rising curves; nearly all actives have a fitted effect of over 50% in size
#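 Read-out: OD600 growth recovery of NS1-expressing budding yeast. Cells grown overnight at 30C in -URA glucose medium, washed, resuspended and diluted 1:100 in 2% galactose assay medium, pH 6.0. Same strain lacking NS1 served as positive control.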
# Pf growth 96h: P. falciparum growth inhibition at 96 hour, primary screen for plastid delayed-death inhibitors. P. falciparum luciferase reporter growth, 96 h. Potency, µM (highest dose often 28.7 µM), without a hit: top-dose activity change, negative = inhibition, usual class: inhibitors. hit rate 6.9% among 320,000. AID 504834; note: potency is the fitted concentration of half-maximal effect; % is set by controls: 0 for no effect and ±100 for the full control effect
#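 P. falciparum expressing integrated firefly luciferase grown in erythrocytes (2% hematocrit, 0.05% parasitemia final) with compounds for 96 hours at 37 C, 5% CO2. Growth inhibition read as loss of luminescence after adding luciferase detection reagent.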
# Shiga inhibitor: blocks Shiga toxin action in Vero cells; Vero cells, Shiga toxin protein synthesis inhibition reporter; inhibition, % at 38.7 µM; hit rate 9.2% among 290,000; AID 2315; in the data active = inhibition mostly above about 28%, no sharp cut-off; inactive = mostly below about 43%; note: 0% is about no effect
# Pf growth 48h: P. falciparum growth inhibition at 48 hours (one generation) | P. falciparum luciferase growth in erythrocytes, 48 h | hit rate 5.9% among 310,000 | Potency, µM (highest dose often 28.7 µM), without a hit: at the top dose activity change, negative = inhibition, usual class: inhibitors | AID 504832; note: potency is the fitted concentration of half-maximal effect; % is set by controls: 0 for no effect and ±100 for the full control effect
#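 Parasite viability was followed by luminescence of a genomically integrated firefly luciferase. Cultures held 0.1% parasitemia at 2% hematocrit (final), incubated under 5% CO2 at 37 C.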
# * marks the source's active call; other numbers are inactive results; ? = inconclusive; nt = no result given. The list is not random: actives were taken first. Their share in the collection is about 21%. Unless noted, calls come from the whole dose curve; as a rule, active = well fitted curve in the direction sought with a large enough effect; inconclusive = small, poorly fitted or top-dose-only effect, or another doubt; inactive = no such curve, though single readings can be large; an effect the other way counts as inactive or inconclusive.
SMILES,Sm TGR inh,Cycloheximide cs,NS1 inh,Pf growth 96h,Shiga inhibitor,Pf growth 48h
Cc1ccc(Cl)cc1NC(=O)COC(=O)C1CCCC1,6%,-1,-15%,3%,-4,22%
Cc1cc(F)ccc1S(=O)(=O)N1CCCOC1CNC(=O)C(=O)NCCc1c[nH]c2ccccc12 (stereo not drawn),0%,-4,-6%,9.3µM*,-9,?
Cc1cccc(C(=O)N2CCN(c3ncnc4c3cnn4-c3ccccc3)CC2)c1,2%,-2,-14%,-15%,-3,9.3µM*
O=C1OC(c2cccs2)=N/C1=C\c1ccc(-c2cccc(Cl)c2)o1,?,2,14%,34%,-3,28%
CCc1cccc(OCC(O)Cn2c(N3CCCCC3)nc3c2c(=O)[nH]c(=O)n3C)c1 (stereo not drawn),-2%,-1,15%,?,-14,-7%
Cc1ccc2nsnc2c1NC(=O)c1cccc([N+](=O)[O-])c1,-11%,7,2%,-8%,-10,?
CCN(CC)CCc1c(C)[nH]c(C(=O)OCc2ccccc2)c1C,-12%,-2,2%,nt,-24,nt
Cc1ccc(S(=O)(=O)Nc2nc3n(n2)C(c2ccc(F)cc2)C=C(c2ccccc2)N3)cc1 (stereo not drawn),-3%,nt,nt,nt,nt,nt
Cc1ccc(SCC(=O)O/N=C(\N)c2cccnc2)cc1,-6%,17*,-20%,-19%,27,28%
O=C(NC1CCSc2ccccc21)c1ccc(C(F)(F)F)cc1 (stereo not drawn),-12%,-3,4%,?,14,-16%
COc1cc(C(=O)NCC(c2ccco2)N2CCCC2)ccc1OCc1c(C)noc1C (stereo not drawn),-15%,-1,-5%,?,-12,12µM*
Cc1ccc(CNc2nc(-c3ccco3)nn2S(C)(=O)=O)cc1,-9%,nt,nt,nt,nt,nt
CCOC(=O)Cn1c(=O)c(-c2ccccc2N)nc2ccccc21,12%,25*,-5%,5%,-4,14%
COc1ccc(C(=O)Nc2ccc3ccccc3c2)cc1,?,7,-16%,1%,-24,0%
O=C(CCc1ccccc1)NC1CC(=O)N(c2cccc(F)c2)C1 (stereo not drawn),9%,nt,nt,nt,nt,nt
COc1ccccc1CN1CC(C(=O)N(C)Cc2ccncc2C)CCC1=O (stereo not drawn),-15%,-2,12%,0%,-3,21%
CC(CCc1ccccc1)NC(=O)c1cc2sccc2n1C (stereo not drawn),-3%,21*,-20%,34%,37,-6%
Cc1ccc(-c2nc3cc(NC(=O)C(C)C)ccc3o2)cc1,-1%,73*,-1%,15%,95*,44%
O=C(c1ccccc1)c1coc2ccc(O)c(Cl)c12,-27%,67*,-148%,-7%,118*,-24%
O=C(c1cc(C2CC2)on1)N1CCCC(N2CCN(c3cccc(C(F)(F)F)c3)CC2)C1 (stereo not drawn),?,-4,-22%,0%,-2,12µM*
CCCc1noc(-c2ccc(-c3ccccc3)cc2)n1,1%,66*,-63%,nt,146*,96%
CC(=O)Nc1cccc(-c2csc(Nc3ccc(C)cn3)n2)c1,1%,69*,14%,?,98*,32%
CC(/C=N/NC(=O)Cn1cnc2c1c(=O)n(C)c(=O)n2C)=C\c1ccco1,25µM*,-1,2%,-1%,-5,4%
Cc1cccc(C(=O)Nc2nc3ccc(S(C)(=O)=O)cc3s2)c1,-29%,36*,15%,-6%,88*,60%
CCc1nnc(NC(=O)c2cccnc2)s1,-4%,-4,-3%,13%,-11,nt
SMILES,Sm TGR inh,Cycloheximide cs,NS1 inh,Pf growth 96h,Shiga inhibitor,Pf growth 48h
CCCC1Oc2ccccc2C(=O)N(CC(=O)c2ccc3c(c2)OCCO3)C1=O (stereo not drawn),-8%,21*,-7%,21%,29,4%
CCc1nc2cccnc2n1-c1ccc(CC(=O)O)cc1,-10%,-3,4%,10µM*,1,-18%
COc1cccc(CNc2ccc3c(c2)CCC3)c1,-17%,118*,1%,31%,153*,nt
Cc1cc(C)cc(N(CC(=O)NC(C)(C)C)C(=O)CCC(=O)Nc2ccccn2)c1,-20%,-2,2%,10µM*,-3,-9%
CS/C(=C\[N+](=O)[O-])Nc1ccc(F)cc1,0.25µM*,12,6%,-11%,-8,?
O=C(CCCl)Nc1nc2c(s1)CCc1ccccc1-2,-32%,9,-40%,2.1µM*,25,?
Cn1c(SCC(=O)c2ccccc2)nnc1-c1ccc(O)cc1,1%,35*,13%,20%,68*,nt
Cc1ccc(NC(=O)C(=O)NN)cc1,10%,-1,-2%,9%,-3,35%
CCOc1ccc2nc(SCC(=O)Nc3ccc(S(=O)(=O)N4CCCC4)cc3)c(C)cc2c1,2%,-1,-1%,?,19,?
COC(=O)c1ccc(NC(=O)COC(=O)COc2cccc3c2OC(C)(C)C3)cc1,-1%,nt,nt,-22%,nt,-30%
O=C(O)Cn1cc(CN2CCOCC2)c2ccccc21,-31%,-2,9%,5%,nt,15%
CCC(C)NC(=O)CCc1c(C)nc2c(c(C)nn2-c2ccc(C)cc2)c1C (stereo not drawn),1%,nt,nt,nt,nt,nt
CCCc1nc(NCC2CCCO2)c2nnn(Cc3ccccc3)c2n1 (stereo not drawn),-4%,-1,2%,23%,-3,15µM*
O=C(c1ccccc1F)c1cn(Cc2ccc(F)cc2)c2ccccc12,-5%,1,3%,7.4µM*,-9,-5%
COc1ccc(CCNC(=O)CCNC(=O)c2ccccc2Cl)cc1,-5%,-7,5%,3%,-10,-1%
CCOC(=O)N1CCN(C(=O)c2ccccc2N(Cc2ccccc2)S(=O)(=O)c2ccccc2)CC1,2%,-3,-7%,22%,22,4.7µM*
N[C@@H](CC1=CS(=O)(=O)c2ccc(Cl)cc21)C(=O)O,nt,nt,8%,nt,nt,nt
N#Cc1ccc(CSc2nnc3[nH]c(=O)cc(N)n23)cc1,-27%,8,nt,-38%,21,4.1µM*
O=C(/C=C/N1CCOCC1)c1cc2ccccc2o1,?,27*,-49%,48%,71*,91%
O=C(Oc1ccc(OC(=O)c2ccco2)c(S(=O)(=O)c2ccc(Cl)cc2)c1)c1ccco1,-6%,-2,4%,10µM*,-9,4%
COc1ccc(-c2cc(C(=O)Nc3ccc(OC)c(OC)c3)no2)cc1,5%,0,1%,?,-5,27%
O=C(NC1CCCc2ccccc21)c1ccccc1Br (stereo not drawn),1%,-3,5%,?,-13,9%
CCN(C(=O)CCS(=O)(=O)c1cccc2nsnc12)c1cccc(C)c1,?,-5,8%,-5%,-10,-17%
Cc1c(O)c(=O)n(-c2ccccc2)n1C,11µM*,nt,nt,35%,nt,1%
COc1ccccc1NS(=O)(=O)c1cc(NC(=O)c2ccco2)ccc1N1CCOCC1,-8%,9,nt,10µM*,-4,?
COc1ccc(C(=O)ON=C2C=C(C)C(=O)C(C)=C2)cc1,-1%,-1,6%,?,0,9%
